KAT2A inh = blocks human GCN5L2 histone acetyltransferase; GCN5L2 HAT assay, ThioGlo1 CoA-SH fluorescence; Potency, µM (titrated, usually from 58.9 µM), for inactives: at the highest dose activity change, negative = inhibition, most hits filed as inhibitors; 390,000 tested, 0.21% active; further: on the % scale 0 is the no-effect control and ±100 the full control effect
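Preincubate 20nM GCN5L2 with compound 15 min, RT → add 50uM ThioGlo1 + 75uM H3(1-25) + 70uM acetyl-CoA → read fluorescence 0 and 20 min. Primary qHTS; fluorescent artifacts likely.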
Epigenetic reg = regulators of epigenetic silencing causing reporter derepression in mouse cells; murine LDR cells, GFP reporter derepression, 30 h; Potency, µM (doses to about 53.9 µM), without a hit: at the highest dose GFP activation, hits mostly activators; 280,000 tested, 0.2% active; further: % of control where 0% means no effect; nearly all actives have a fitted effect of over 60% in size
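Reporter derepression read as number of fluorescent GFP-positive objects, 20-120 um in size, counted by laser-scanning cytometer. Mouse LDR line with an epigenetically silenced CMV-GFP locus; compound incubation 30 h, 37 C.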
IMPase Li cell = membrane-permeable IMPase blocker, potentiated with lithium. CHO-M1 cells, IP1 TR-FRET (IP-One), carbachol + lithium. Potency, µM (series often up to 59.4 µM), for the others: at the top dose activity, negative = IMPase inhibition, most hits filed as inhibitors. 210,000 tested, 0.35% active. AID 1457;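 further: IP1 builds up when IMPase is blocked and the TR-FRET signal falls; plate controls were basal vehicle for no effect and high inhibitor control for full effect; nearly all actives have a fitted effect of over 50% in size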
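CHO cells stably expressing M1 receptor (2000/well, cultured 16–30 h) treated 30 min at 37C with compound plus low lithium. Cytosolic IP1 by TR-FRET (665/620 ratio and 620 channel) after 10 min lysis; AC50 by Hill fit.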
NPSR antag = antagonists of human neuropeptide S receptor cAMP signaling; Q6W5P4; CHO-NPSR cells, cAMP TR-FRET, antagonist mode; Potency, µM (doses to about 38.3 µM), inactives show at the highest dose activity change, negative = inhibition, most hits filed as inhibitors; 220,000 tested, 1% active; AID 1461; further: on the % scale 0 is the no-effect control and ±100 the full control effect; nearly all actives have a fitted effect of over 50% in size
Target sequence (Q6W5P4 whole entry, looked up): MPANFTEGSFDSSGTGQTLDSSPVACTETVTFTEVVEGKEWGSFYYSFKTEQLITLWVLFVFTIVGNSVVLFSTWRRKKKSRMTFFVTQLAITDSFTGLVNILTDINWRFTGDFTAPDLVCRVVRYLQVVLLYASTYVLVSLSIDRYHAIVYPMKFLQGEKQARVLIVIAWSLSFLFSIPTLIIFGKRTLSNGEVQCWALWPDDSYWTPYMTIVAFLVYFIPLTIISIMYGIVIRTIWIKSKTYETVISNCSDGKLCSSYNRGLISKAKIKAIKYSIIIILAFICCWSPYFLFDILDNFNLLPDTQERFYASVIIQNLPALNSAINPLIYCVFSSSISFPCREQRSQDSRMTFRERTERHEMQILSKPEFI
Sfp inh = blocks B. subtilis Sfp PPTase activity; Q9F4F7; Biochemical Sfp PPTase activity, qHTS; Potency, µM, inactives show largest response in the series, negative = inhibition, hits mostly inhibitors; 310,000 tested, 3.5% active; AID 1490;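 further: the enzyme is Sfp with the accession as filed and its product quenches rhodamine fluorescence; 0% = enzyme reaction without inhibitor and -100% = no enzyme wells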
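Fluorescence-quenching assay: 15 nM Sfp-PPTase preincubated 15 min at room temperature with compound, then 5 uM rhodamine-CoA and 12.5 uM BHQ-2-labelled YbbR peptide added. Fluorescence (ex 525/em 598 nm) read at start and after 30 min; difference gives rate.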
JMJD2E inh = blocks human JMJD2E demethylase activity | B2RXH2 | JMJD2E catalytic domain, FDH-coupled NADH fluorescence (FDH is formaldehyde dehydrogenase) | Potency, µM (titrated, usually from 57.1 µM), without a hit: top-dose activity change, negative = inhibition, most hits filed as inhibitors | 230,000 tested, 1.6% active; active means well fitted inhibition curve with a large enough effect, not every such curve was filed as active; inconclusive means small, poorly fitted or top-dose-only effect, or another doubt; inactive means no such curve, though single readings can be large or run the other way;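 further: 0% = wells with enzyme and -100% = buffer wells without enzyme; nearly all actives have a fitted effect of over 50% in size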
Target sequence (B2RXH2 1-337 limits assumed): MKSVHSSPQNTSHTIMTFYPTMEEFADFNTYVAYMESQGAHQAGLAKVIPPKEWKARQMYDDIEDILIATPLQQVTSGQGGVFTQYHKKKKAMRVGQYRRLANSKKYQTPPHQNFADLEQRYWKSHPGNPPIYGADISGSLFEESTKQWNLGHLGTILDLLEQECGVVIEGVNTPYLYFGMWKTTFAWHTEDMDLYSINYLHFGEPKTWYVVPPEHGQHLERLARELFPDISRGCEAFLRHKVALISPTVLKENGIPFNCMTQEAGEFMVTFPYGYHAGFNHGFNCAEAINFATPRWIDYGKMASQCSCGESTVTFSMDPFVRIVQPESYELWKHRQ
Starred values were filed as active, the others as inactive; ? = inconclusive; . = not tested or not shown; ! = not active in a repeat; [ ] = dose if it differs, or a comment. An excerpt weighted towards active compounds, which were near 3.6% of everything screened. Unless noted, the call rests on the fitted dose curve; in most records, active means well fitted curve in the direction sought with a large enough effect; inconclusive means small, poorly fitted or top-dose-only effect, or another doubt; inactive means no such curve, though single readings can be large; an effect the other way counts as inactive or inconclusive. Potency means the concentration at half of the fitted maximal effect.

SMILES	KAT2A inh	Epigenetic reg	IMPase Li cell	NPSR antag	Sfp inh	JMJD2E inh
CN(C)NC(=O)CCC(=O)O	.	.	6%	.	.	.
O=[N+]([O-])c1ccc(NCc2ccccc2)c2nonc12	-9%	22µM*	-7%	-19%	15%	-3%
O=C1NC(=O)C(=Cc2ccc(-c3ccccc3[N+](=O)[O-])o2)C(=O)N1	-21%	?	.	?	22µM*	20µM*
C/C(=N\N1CCCCCC1)c1c(O)n(C)c(=O)n(C)c1=O	-1%	-1%	.	0%	24%	1%
O=C1NC(=S)NC(=O)C12C(c1ccccc1)NC(=S)NC2c1ccccc1 (stereo unspecified)	-1%	2%	-1%	-5%	?	-1%
COc1ccc(/C=C2\C(=O)NC(=O)N(CCC3=CCCCC3)C2=O)c(OC)c1	?	0%	-1%	-8%[46.1 µM]	56µM*	-3%
COc1ccc(N=Nc2c(O)[nH]c(=S)[nH]c2=O)cc1	1%	-1%	15%	-34%	-27%	-5%
Cc1ccc(OP(=O)(Oc2ccc(C)cc2)Oc2ccc(C)cc2)cc1	.	.	21%	.	.	.
CC(=O)N1CN(C(C)=O)CN(C(C)=O)C1	-1%	-3%	2%	15%	12%	2%
O=C1NC(=O)C(=Cc2ccc(SC3CCCCC3)o2)C(=O)N1	-24%	-1%	2%	?	28µM*	?
Cc1cc(/C=C2\C(=O)NC(=O)N(C)C2=O)c(C)n1-c1ccc2c(c1)OCO2	-10%	0%	-14%[38.3 µM]	-9%[46.1 µM]	-15%	-13%
C=CCC1C(=O)NC(=S)NC1=O	-25%	-1%	1%	15%	50µM*	-12%
O=C1C=CC(=O)c2c1ccc1c2ccc2ccccc21	-23%[21.4 µM]	2%[16.9 µM]	16%	.	3.5µM*	3%[25.5 µM]
O=C1NC(=O)N(Cc2cccs2)C(=O)/C1=C/c1ccc(N2CCOCC2)cc1	-10%	0%	0%	3%	50µM*	?
BrC(Br)Br	.	.	8%	.	.	.
COc1ccc(C(=O)CCNc2ccc(F)cc2)cc1	31%	-1%	.	13%	6%	3%
O=C1NC(=O)C(=C/C=C/c2coc3ccc(Br)cc3c2=O)C(=O)N1	-9%	1%	.	6%	-14%	-6%
CC(C)[C@H](NC(=O)[C@H](CC(=O)O)NC(=O)[C@H](Cc1ccccc1)NC(=O)[C@@H](C)NC(=O)[C@@H](N)Cc1ccc(O)cc1)C(=O)N[C@H](C(=O)NCC(N)=O)C(C)C	49%	.	.	.	-14%	.
CN(C)c1ccc(NC(=O)Oc2ccccc2)cc1	0%	2%	29%[38.3 µM]	-11%[46.1 µM]	79µM*	?
O=c1c(O)c(-c2ccc(O)c(O)c2)oc2cc(O)cc(O)c12	-17%	2%	30%	?	56µM*!	14µM*
C=CCn1c(O)c(/C(CC)=N/NC(=S)Nc2ccccc2)c(=O)[nH]c1=O	-3%	-2%	.	-15%	22µM*	?
COP(=O)(OC)O/C(=C\Cl)c1cc(Cl)c(Cl)cc1Cl	.	.	-3%	.	.	.
O=C1NC(=O)N(Cc2ccc(F)cc2)C(=O)/C1=C\C=C\c1ccco1	23%	10%	.	?	?	-3%
O=C1NC(=S)NC(=O)C1=Cc1cccc2cc3ccccc3cc12	-7%	0%	26%	?	25µM*	-5%
COP(=O)(OC)c1nc(-c2cccc3ccccc23)oc1NCCc1ccccc1	-10%	1%	-5%	-27%	-16%	?
SMILES	KAT2A inh	Epigenetic reg	IMPase Li cell	NPSR antag	Sfp inh	JMJD2E inh
CC(=O)O.CC(=O)O.[Cd]	-2%	?	7%	.	25µM*	20µM*
N[C@]1(C(=O)O)CC[C@@H](C(=O)O)C1 (racemic)	5%	2%	-26%	.	56µM*!	.
CCN(CC)C(=O)N[C@H]1C=C2c3cccc4[nH]cc(c34)C[C@@H]2N(C)C1	-4%[21.4 µM]	0%[16.9 µM]	1%	.	4%	?
O=C1NC(=O)N(CCC2=CCCCC2)C(=O)/C1=C/c1ccc(O)cc1	-6%	0%	6%	8%	45µM*	?
CC1(C)OC(c2ccccc2)=C/C(=C/C=C2C(=O)NC(=S)NC2=O)O1	-10%	-4%	32%	-48%	40µM*	-9%
c1ccc2c([C@@H]3CCN(CCN4CCOCC4)C3)c[nH]c2c1	.	.	3%	.	.	.
Cn1c(O)c(C(c2ccccn2)c2c(O)n(C)c(=S)[nH]c2=O)c(=O)[nH]c1=S	-16%	0%	-2%[38.3 µM]	-3%[46.1 µM]	79µM*	?
COc1ccc(/C=C2/C(=O)NC(=O)N(c3ccc(C)c(C)c3)C2=O)cc1CN1C(=O)c2ccccc2C1=O	38%	2%	26%	-17%	40µM*	-9%
COC(=O)COc1ccc(/C=C2\C(=O)NC(=S)N(c3ccc(C)cc3)C2=O)cc1OC	-13%	.	.	.	40µM*	.
CCN(N=O)C(N)=O	.	.	-20%	.	.	.
O=C1NC(=O)N(c2ccc(F)cc2)C(=O)/C1=C/c1ccsc1	-3%	-2%	-5%	-21%	?	-1%
O=C(NC1(C(F)(F)F)Oc2ccccc2O1)N1CCC2(CC1)OCCO2	-9%	0%	9%	10%	-1%	14µM*
ClC1=C(Cl)C2(Cl)C3C(Cl)C(Cl)CC3C1(Cl)C2(Cl)Cl (stereo unspecified)	.	.	10%	.	.	.
O=C1NC(=O)C(=Cc2csc3ccccc23)C(=O)N1	-8%	0%	.	35%	18µM*	?
O=C(COc1ccc2ccc(=O)oc2c1)N1CCC(C(=O)O)(c2ccccc2)CC1	25µM*	.	.	.	11%	.
C(=NC1CCCCC1)=NC1CCCCC1	.	.	6%	.	.	.
NCCCCC(NC(CCc1ccccc1)C(=O)O)C(=O)N1CCCC1C(=O)O (stereo unspecified)	15%	0%	.	.	-7%	8%
NC(=S)/N=C/c1c(O)[nH]c(=O)[nH]c1=O	-4%	1%	10%	5%	-18%	?
COC(=O)[C@H]1C(=O)[C@H](C(=O)OC)[C@@H]2CC[C@H]1N2C	.	.	5%	.	.	.
CO[C@H]1[C@H](O)[C@H](O[C@@H]2[C@H](Oc3cccc4c(O)c5c(=O)oc6ccc(C)c7c(=O)oc(c34)c5c67)O[C@@H](C)[C@H](O)[C@H]2O)O[C@@H](C)[C@@H]1O	.	.	3%	.	.	.
CCOC(=O)COc1ccc(/C=C2\C(=O)NC(=S)N(c3ccc(OC)cc3)C2=O)cc1OC	-5%	.	.	.	45µM*	.
O=P(O)(OP(=O)(O)c1ccccc1)c1ccccc1 (tested in a mixture with another compound)	.	.	5%	.	.	.
N/C(=N\N=C/c1ccc(-c2ccc(O)c(C(=O)O)c2)o1)N[N+](=O)[O-]	?	0%	20%[38.3 µM]	-16%[46.1 µM]	50µM*	?
Cc1cccc(CN2CCN(c3ccc(Cl)cc3)CC2)c1	-2%	6%	15%	-32%	-15%	22µM*
CC[C@]1(O)CC(O[C@@H]2CC(N(C)C)C(O)C(C)O2)c2c(cc3c(c2O)C(=O)c2c(O)cccc2C3=O)C1C(=O)OC (stereo partly specified)	-14%	6.3µM*	5%	.	-4%	-21%
CN1C(=O)C(=Cc2ccc(N3CCCCCC3)o2)C(=O)N(C)C1=S	-5%	2%	8%[38.3 µM]	-10%[46.1 µM]	-22%	5%
CCN(CC)c1ccc(N=Cc2c(O)n(CCC3=CCCCC3)c(=O)[nH]c2=O)cc1	-2%	22µM*	-12%[38.3 µM]	9%[46.1 µM]	-23%	-4%

Screens as filed in PubChem BioAssay.
